Data from PubChem BioAssay (NCATS).
Records with an inconclusive call do not appear. Entries that show only a call come without a potency. Some compounds were tested as several samples or in several runs, with calls that do not always agree. Calls of active or inactive are those of the source. Calls come from the whole dose curve; as a rule, active = well fitted curve in the direction sought with a large enough effect; inconclusive = small, poorly fitted or top-dose-only effect, or another doubt; inactive = no such curve, though single readings can be large; an effect the other way counts as inactive or inconclusive.

Experiments:
[1] = target: Metallo-beta-lactamase type 2 (Klebsiella pneumoniae) (UniProt C7C422); assay: qHTS to identify inhibitors of the New Delhi Metallo-beta-lactamase (NDM): assay validation screen against the NCATS LOPAC Collection (AID 1794843);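 note: nitrocefin turnover by NDM-1 measured as 485 nm absorbance at plateau; series mostly up to about 38 µM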
Sequence of Metallo-beta-lactamase type 2 (Klebsiella pneumoniae) (C7C422 whole entry, looked up): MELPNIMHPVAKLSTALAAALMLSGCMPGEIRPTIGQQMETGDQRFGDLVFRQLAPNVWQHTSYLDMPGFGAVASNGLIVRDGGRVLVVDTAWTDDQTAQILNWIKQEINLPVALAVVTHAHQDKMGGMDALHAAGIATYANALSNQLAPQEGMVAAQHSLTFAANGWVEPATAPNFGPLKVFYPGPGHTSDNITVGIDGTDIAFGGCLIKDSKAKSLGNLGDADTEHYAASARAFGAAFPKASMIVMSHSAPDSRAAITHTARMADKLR
Procedure, shortened: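 Enzyme 2 nM final, 50 mM HEPES pH 7.0, 1 uM ZnSO4, 0.01% Tween20; cpds in DMSO, preincub w/ enzyme; + nitrocefin (50 uM stock); A485 at plateau; no-enzyme column as blank.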

[2] = target: Glutathione peroxidase 1 (Homo sapiens) (UniProt P07203); assay: Primary qHTS Assay for Inhibitors of Recombinant Selenoprotein Glutathione Peroxidase 1 (GPX1) (AID 1845191); note: nearly all actives have a fitted effect of over 65% in size; note: potency is the fitted concentration of half-maximal effect
Sequence of Glutathione peroxidase 1 (Homo sapiens) (P07203 whole entry, looked up): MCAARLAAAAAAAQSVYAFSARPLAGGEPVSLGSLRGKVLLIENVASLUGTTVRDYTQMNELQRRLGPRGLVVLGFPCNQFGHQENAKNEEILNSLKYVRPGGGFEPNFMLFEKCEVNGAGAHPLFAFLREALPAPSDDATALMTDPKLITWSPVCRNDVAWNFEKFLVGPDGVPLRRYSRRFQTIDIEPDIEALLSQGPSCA
Procedure, shortened: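 GPX1 10 nM, GR 100 nM, GSH 1 mM, NADPH 0.5 mM, CHP 0.5 mM (final). 30-min cpd preincubation, RT. Ex340/Em450 read t=0, t=15 min.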

[3] = Quantitative High-Throughput drug screen in 47 multiple myeloma cell lines against the NCATS MIPE library collection: FR4_PLB cell viability assay (AID 1918924; note: nearly all actives have a fitted effect of over 35% in size; note: potency is the fitted concentration of half-maximal effect)
Procedure, shortened: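 Relative luminescence from CellTiter-Glo served as the viability signal, referenced to DMSO-treated (100%) and cell-free medium (0%) controls. Treatment lasted 48 hours at 37C with 500 cells per well.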

[4] = Quantitative High-Throughput drug screen in 47 multiple myeloma cell lines against the NCATS MIPE library collection: Delta47_JCRB cell viability assay (AID 1918925; note: nearly all actives have a fitted effect of over 45% in size; note: potency is the fitted concentration of half-maximal effect)
Procedure, shortened: (§1)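 CellTiter-Glo luminescence (ATP) after 48 h compound exposure, 37C/5% CO2; 500 cells/well; MIPE 4.0 approved/investigational drugs pinned in; DMSO = 100%, media only = 0% viability.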

[5] = Quantitative High-Throughput drug screen in 47 multiple myeloma cell lines against the NCATS MIPE library collection: EJM_DSMZ cell viability assay (AID 1918926; note: nearly all actives have a fitted effect of over 30% in size; note: potency is the fitted concentration of half-maximal effect)
Procedure, shortened: as §1

[6] = Quantitative High-Throughput drug screen in 47 multiple myeloma cell lines against the NCATS MIPE library collection: AMO1_DSMZ cell viability assay (AID 1918927; note: nearly all actives have a fitted effect of over 30% in size; note: potency is the fitted concentration of half-maximal effect)
Procedure, shortened: as §1

[7] = target: Phospholipid hydroperoxide glutathione peroxidase GPX4 (Homo sapiens) (UniProt P36969); assay: Primary qHTS Assay for Inhibitors of Recombinant Selenoprotein Glutathione Peroxidase 4 (GPX4) (AID 1845192); note: nearly all actives have a fitted effect of over 65% in size
Sequence of Phospholipid hydroperoxide glutathione peroxidase GPX4 (Homo sapiens) (P36969 whole entry, looked up): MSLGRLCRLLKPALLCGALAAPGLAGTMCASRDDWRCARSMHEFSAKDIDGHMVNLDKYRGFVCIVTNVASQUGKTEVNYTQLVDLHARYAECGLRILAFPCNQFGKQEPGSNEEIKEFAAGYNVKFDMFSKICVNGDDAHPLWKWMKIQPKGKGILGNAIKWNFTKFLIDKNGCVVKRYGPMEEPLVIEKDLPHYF
Procedure, shortened: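 qHTS, GR-coupled: GPX4 200 nM + cpd 30 min RT → GSH 1 mM, NADPH 0.5 mM, GR 100 nM → CHP 0.5 mM start; fluor 340/450 at t0 and t15 min; no-enzyme wells as control.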

[8] = target: Nicotinamide N-methyltransferase (Homo sapiens) (UniProt P40261); assay: Confirmatory Screen for Target Class Profiling of Small Molecule Inhibitors of Methyltransferases (AID 1745852); conditions: MTase-Glo luminescence, SAH detection, recombinant enzyme; measured here: NNMT max response; stronger effect = lower value
Sequence of Nicotinamide N-methyltransferase (Homo sapiens) (P40261 whole entry, looked up): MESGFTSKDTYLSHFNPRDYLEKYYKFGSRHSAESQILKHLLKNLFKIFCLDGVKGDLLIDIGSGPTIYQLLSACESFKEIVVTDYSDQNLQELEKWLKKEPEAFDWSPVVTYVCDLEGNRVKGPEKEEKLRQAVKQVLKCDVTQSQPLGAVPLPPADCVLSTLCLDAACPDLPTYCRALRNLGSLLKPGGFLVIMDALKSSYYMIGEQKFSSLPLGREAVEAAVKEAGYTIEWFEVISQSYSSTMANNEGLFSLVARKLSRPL

[9] = target: Phenylethanolamine N-methyltransferase (Homo sapiens) (UniProt P11086); assay: as above; conditions: MTase-Glo luminescence, SAH detection, recombinant enzyme; measured here: PNMT max response; stronger effect = lower value
Sequence of Phenylethanolamine N-methyltransferase (Homo sapiens) (P11086 whole entry, looked up): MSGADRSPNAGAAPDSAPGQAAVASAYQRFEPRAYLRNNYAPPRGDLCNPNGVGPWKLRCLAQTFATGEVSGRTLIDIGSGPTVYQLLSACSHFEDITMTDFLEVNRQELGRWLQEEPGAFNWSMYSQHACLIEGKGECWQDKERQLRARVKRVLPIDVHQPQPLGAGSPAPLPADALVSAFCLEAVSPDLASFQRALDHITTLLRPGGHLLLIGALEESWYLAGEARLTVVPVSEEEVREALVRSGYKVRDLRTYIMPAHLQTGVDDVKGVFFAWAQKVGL

[10] = target: Luciferin 4-monooxygenase (Photinus pyralis) (UniProt P08659); assay: Primary firefly luciferase (FLuc) qHTS assay for identification of artifact compounds. (AID 1845220); conditions: outcome: dose series up to 54.1 µM; note: nearly all actives have a fitted effect of over 60% in size
Procedure, shortened: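 qHTS, 15 min compound preincubation with substrate (10 uM luciferin, 10 uM ATP) at RT, then 10 nM FLuc; 5 min; luminescence; % inhibition vs no-enzyme/DMSO controls, 4-parameter Hill fit.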

[11] = Primary fluorescence-based thiol-reactive (MSTI) qHTS assay for identification of artifact compounds. (AID 1845221);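 note: series mostly up to about 54 µM; thiol-reactive compounds lower the probe fluorescence signal; nearly all actives have a fitted effect of over 65% in size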
Procedure, shortened: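 A multi-concentration qHTS design tested compounds against 4 uM MSTI, pH 7.4 phosphate-buffered saline. Plates were protected from light for 1 h at room temperature before imaging fluorescence.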

[12] = tested on: Nanoluciferase (engineered Oplophorus gracilirostris luciferase); assay: Primary Nanoluciferase (NLuc) qHTS assay for identification of artifact compounds. (AID 1845222); note: series mostly up to about 54 µM
Procedure, shortened: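 Luminescence read-out of secreted NLuc in S16 cell conditioned medium (1:55); compounds tested with 15 min RT preincubation, then Nano-Glo substrate 1:100, 5 min. % inhibition vs no-enzyme and DMSO controls, 4-parameter Hill fit.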

[13] = Primary redox qHTS assay for identification of artifact compounds. (AID 1845223)
Procedure, shortened: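 Redox-cycling detection via DTT (250 uM final) oxidation coupled to Amplex Red (25 uM)/HRP (250 mU/mL) in HBSS. 15 min preincubation plus 30 min after DTT, room temperature. Ex/Em 525/598 nm; 4-parameter Hill fit against DMSO and 10 uM DA3003.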

[14] = NCATS anti-infectives library activity on HEK293 viability as a counter-qHTS vs the C. elegans viability qHTS (AID 1745854)
Procedure, shortened: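 CellTiter-Glo luminescence, read on a CCD imager, scored viability of HEK293 cells after 24 hr compound exposure at 37C. Library tested in several concentrations, 1:5 steps, up to 41.7 uM; digitonin served as control.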

[15] = Viability counterscreen for antagonist of constitutive androstane receptor (CAR) against the NCATS DSHEA and TCM libraries (AID 1794837);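 note: compound exposure lasted 24 h before viability reading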
Procedure, shortened: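 Fluorescence from CellTiter-Fluor reports live-cell protease activity in HepG2-CYP2B6-hCAR cells treated for 24 h with substances alongside 48 uM CITCO.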

[16] = Viability counterscreen for agonist of constitutive androstane receptor (CAR) against the NCATS DSHEA and TCM libraries (AID 1794838);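 note: cells exposed to compound for 24 h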
Procedure, shortened: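 In agonist mode, PK11195 is added at 0.75 uM final to HepG2-CYP2B6-hCAR cells dosed with test substances. Cultures incubate 24 h at 37C before a protease-based fluorogenic viability readout.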

[17] = target: Nuclear receptor subfamily 1 group I member 3 (Homo sapiens) (UniProt Q14994); assay: Primary qHTS for agonist of constitutive androstane receptor (CAR) against the NCATS DSHEA and TCM libraries (AID 1794839);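 note: HepG2 cells expressing human CAR with a CYP2B6 reporter plus PK11195 antagonist; luciferase reporter luminescence read with ONE-Glo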
Sequence of Nuclear receptor subfamily 1 group I member 3 (Homo sapiens) (Q14994 whole entry, looked up): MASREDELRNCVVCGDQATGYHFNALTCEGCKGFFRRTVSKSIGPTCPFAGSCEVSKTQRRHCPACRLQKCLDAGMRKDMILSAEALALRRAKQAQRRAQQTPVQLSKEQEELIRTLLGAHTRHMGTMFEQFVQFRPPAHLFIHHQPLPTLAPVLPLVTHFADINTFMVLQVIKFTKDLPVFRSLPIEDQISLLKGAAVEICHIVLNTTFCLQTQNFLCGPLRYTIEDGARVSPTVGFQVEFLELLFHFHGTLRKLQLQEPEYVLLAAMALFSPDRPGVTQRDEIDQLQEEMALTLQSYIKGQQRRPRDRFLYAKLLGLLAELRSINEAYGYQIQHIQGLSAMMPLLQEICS
Procedure, shortened: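 Cells stably carrying hCAR and a CYP2B6 reporter (HepG2 background) are seeded and allowed 5 h to adhere. Substances at multiple concentrations are added alongside 0.75 µM PK11195, and luciferase signal is measured after 24 h.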

[18] = HepG2 viability counterscreen (readout 2: ATP content) against the NCATS DSHEA and TCM libraries (AID 1794840);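 note: HepG2 cells exposed to substances for about 24 h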
Procedure, shortened: (§2)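 Cytotoxicity was assessed in HepG2 cells plated at 1,000 cells/well and exposed for about 24 hours to a concentration series. Protease activity and ATP content were measured sequentially in each well.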

[19] = HepG2 viability counterscreen (readout 1: protease activity) against the NCATS DSHEA and TCM libraries (AID 1794841);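 note: cells exposed to compounds for about 24 h before the protease read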
Procedure, shortened: as §2

COc1cc2nc(N3CCCN(C)CC3)nc(NC3CCN(Cc4ccccc4)CC3)c2cc1OC
outcome [1]: inactive | Potency [2]: inactive | Potency [3]: 5.26 µM (active) | Potency [4]: 2.09 µM (active) | Potency [5]: 9.35 µM (active) | Potency [6]: 7.43 µM (active)

CC(C)NCC(O)c1ccc(NS(C)(=O)=O)cc1 (stereo not drawn)
outcome [1]: inactive | Potency [2]: inactive | Potency [7]: inactive | Potency [3]: inactive | Potency [4]: inactive | Potency [5]: inactive

NC1(c2ccc(-c3nc4ccn5c(=O)[nH]nc5c4cc3-c3ccccc3)cc2)CCC1
activity [8]: -25.8% | activity [9]: -8.08% | Potency [2]: inactive | Potency [7]: inactive | outcome [10]: inactive | Potency [11]: inactive | outcome [12]: inactive | Potency [13]: inactive | Potency [3]: inactive | Potency [4]: 0.332 µM (active) | Potency [5]: 11.8 µM (active) | Potency [6]: 3.72 µM (active)

O=C(N[C@H](CO)[C@H](O)c1ccc([N+](=O)[O-])cc1)C(Cl)Cl
Potency [14]: inactive | Potency [2]: inactive | Potency [7]: inactive | Potency [4]: inactive | Potency [5]: inactive | Potency [6]: inactive

CCN(CC)CCn1c(=O)c(Cc2ccc(OC)cc2)nc2ccccc21
outcome [1]: inactive | Potency [7]: inactive | Potency [3]: inactive | Potency [5]: inactive | Potency [6]: inactive

CC(=O)Oc1ccccc1C(=O)Nc1ncc([N+](=O)[O-])s1
Potency [14]: inactive | Potency [7]: inactive | Potency [3]: 19.1 µM (active) | Potency [4]: 30.3 µM (active) | Potency [5]: 13.6 µM (active) | Potency [6]: 13.6 µM (active)

CC1=C(C(=O)O)N2C(=O)[C@@H](NC(=O)C(N)c3ccccc3)[C@H]2SC1 (stereo partly drawn)
outcome [1]: inactive | Potency [7]: inactive | Potency [3]: inactive | Potency [5]: inactive | Potency [6]: inactive

NC(=O)c1cccc(N)c1
Potency [14]: inactive | outcome [1]: inactive | Potency [2]: inactive | Potency [7]: inactive | Potency [3]: inactive | Potency [4]: inactive | Potency [5]: inactive | Potency [6]: inactive

O=S(=O)(c1cccc2cnccc12)N1CCCNCC1
Potency [14]: inactive | Potency [2]: inactive | Potency [7]: inactive

CC(N)C12CC3CC(CC(C3)C1)C2 (stereo not drawn)
Potency [14]: inactive | Potency [2]: 6.4 µM (active) and inactive | Potency [7]: inactive | Potency [3]: inactive | Potency [4]: inactive | Potency [5]: inactive

Nc1nc(N)c2nc(CNc3ccc(C(=O)NC(CCC(=O)O)C(=O)O)cc3)cnc2n1 (stereo not drawn)
outcome [1]: inactive | Potency [2]: inactive | Potency [7]: inactive | Potency [4]: inactive | Potency [6]: 0.0235 µM (active)

CNS(=O)(=O)CCc1ccc2[nH]cc(C3CCN(C)CC3)c2c1
activity [8]: -12.2% | activity [9]: -2.32% | outcome [1]: inactive | Potency [7]: inactive | outcome [10]: inactive | Potency [11]: inactive | outcome [12]: inactive | Potency [13]: inactive | Potency [3]: 16.6 µM (active) | Potency [4]: 1.18 µM (active) | Potency [6]: 2.35 µM (active)

COc1cc2ncnc(Nc3cccc(Cl)c3)c2cc1OC
activity [8]: -29.1% | activity [9]: -45.8% | outcome [1]: inactive | Potency [2]: inactive | Potency [7]: inactive | outcome [10]: inactive | Potency [11]: inactive | outcome [12]: inactive | Potency [3]: 26.4 µM (active) | Potency [5]: 0.0418 µM (active) | Potency [6]: 23.5 µM (active)

CC1CC2C3CCC4=CC(=O)C=C[C@]4(C)[C@@]3(F)[C@@H](O)C[C@]2(C)[C@@]1(O)C(=O)CO (stereo partly drawn)
outcome [1]: inactive | Potency [2]: inactive | Potency [7]: inactive | Potency [5]: inactive | Potency [6]: 0.833 µM (active)

CCCCS(=N)(=O)CCC(N)C(=O)O (stereo not drawn)
outcome [1]: inactive | Potency [2]: inactive | Potency [7]: inactive | Potency [3]: inactive | Potency [4]: inactive | Potency [6]: inactive

CCN1CCCC1CNC(=O)c1cc(S(N)(=O)=O)ccc1OC (stereo not drawn)
outcome [1]: inactive | Potency [2]: inactive | Potency [7]: inactive | Potency [3]: inactive | Potency [4]: inactive | Potency [5]: inactive | Potency [6]: inactive

Cc1ccnc2c1NC(=O)c1cccnc1N2C1CC1
Potency [14]: inactive | Potency [2]: inactive | Potency [7]: inactive | Potency [3]: inactive | Potency [4]: 20.9 µM (active) | Potency [5]: inactive

CC(C)(Sc1cc(C(C)(C)C)c(O)c(C(C)(C)C)c1)Sc1cc(C(C)(C)C)c(O)c(C(C)(C)C)c1
Potency [14]: inactive | Potency [2]: inactive | Potency [7]: inactive | Potency [3]: inactive | Potency [4]: 5.26 µM (active) | Potency [6]: inactive

CCOC(=O)c1ccc(OC(=O)CCCCCN=C(N)N)cc1
Potency [14]: inactive | Potency [2]: inactive | Potency [7]: inactive | Potency [3]: inactive | Potency [4]: inactive | Potency [5]: inactive | Potency [6]: inactive

NNC(=O)c1ccncc1
outcome [15]: inactive | outcome [16]: inactive | outcome [17]: inactive | outcome [18]: inactive | outcome [19]: inactive | Potency [2]: inactive | Potency [7]: inactive | Potency [3]: inactive | Potency [4]: inactive | Potency [6]: inactive

O=C(O)C1CCCN(CCC=C(c2ccccc2)c2ccccc2)C1 (stereo not drawn)
outcome [1]: inactive | Potency [2]: inactive | Potency [7]: inactive | Potency [3]: inactive | Potency [4]: inactive | Potency [5]: inactive | Potency [6]: inactive

O=C(O)c1cccnc1
outcome [15]: inactive | outcome [16]: inactive | outcome [17]: inactive | outcome [18]: inactive | outcome [19]: inactive | Potency [2]: inactive | Potency [7]: inactive | Potency [3]: inactive | Potency [4]: inactive | Potency [5]: inactive | Potency [6]: inactive

Clc1ccccc1CN1CCc2sccc2C1
Potency [14]: inactive | Potency [2]: inactive | Potency [7]: inactive
